Consider 40 targets from the supplement of paper PMC12819154, “High-throughput peptide-centric local stability assay extends protein–ligand identification to membrane proteins, tissues and bacteria” (Nature Structural & Molecular Biology, 2025).
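Note: lysate desalted by size exclusion to strip endogenous ATP, peptide intensities built from DIA-NN precursor signals, and peptides missing any value discarded before comparison.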

UniProt P21420, sequence (P21420 whole entry): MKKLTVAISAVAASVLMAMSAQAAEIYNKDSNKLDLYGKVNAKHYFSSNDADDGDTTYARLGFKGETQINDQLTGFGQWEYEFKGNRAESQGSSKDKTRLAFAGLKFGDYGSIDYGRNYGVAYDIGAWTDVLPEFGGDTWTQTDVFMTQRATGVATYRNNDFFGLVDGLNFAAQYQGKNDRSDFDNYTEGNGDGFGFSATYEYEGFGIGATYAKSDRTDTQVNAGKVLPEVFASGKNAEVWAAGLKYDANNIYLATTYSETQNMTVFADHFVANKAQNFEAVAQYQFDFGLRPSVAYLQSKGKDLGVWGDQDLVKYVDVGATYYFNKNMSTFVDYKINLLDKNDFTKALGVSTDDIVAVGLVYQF
UniProt P23331, sequence (P23331 whole entry): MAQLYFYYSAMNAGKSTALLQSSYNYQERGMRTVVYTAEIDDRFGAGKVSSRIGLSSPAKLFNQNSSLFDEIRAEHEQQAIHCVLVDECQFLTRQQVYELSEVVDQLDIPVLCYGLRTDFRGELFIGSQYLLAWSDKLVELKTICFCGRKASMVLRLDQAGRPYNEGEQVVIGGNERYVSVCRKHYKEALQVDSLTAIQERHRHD
UniProt P77611, sequence (P77611 whole entry): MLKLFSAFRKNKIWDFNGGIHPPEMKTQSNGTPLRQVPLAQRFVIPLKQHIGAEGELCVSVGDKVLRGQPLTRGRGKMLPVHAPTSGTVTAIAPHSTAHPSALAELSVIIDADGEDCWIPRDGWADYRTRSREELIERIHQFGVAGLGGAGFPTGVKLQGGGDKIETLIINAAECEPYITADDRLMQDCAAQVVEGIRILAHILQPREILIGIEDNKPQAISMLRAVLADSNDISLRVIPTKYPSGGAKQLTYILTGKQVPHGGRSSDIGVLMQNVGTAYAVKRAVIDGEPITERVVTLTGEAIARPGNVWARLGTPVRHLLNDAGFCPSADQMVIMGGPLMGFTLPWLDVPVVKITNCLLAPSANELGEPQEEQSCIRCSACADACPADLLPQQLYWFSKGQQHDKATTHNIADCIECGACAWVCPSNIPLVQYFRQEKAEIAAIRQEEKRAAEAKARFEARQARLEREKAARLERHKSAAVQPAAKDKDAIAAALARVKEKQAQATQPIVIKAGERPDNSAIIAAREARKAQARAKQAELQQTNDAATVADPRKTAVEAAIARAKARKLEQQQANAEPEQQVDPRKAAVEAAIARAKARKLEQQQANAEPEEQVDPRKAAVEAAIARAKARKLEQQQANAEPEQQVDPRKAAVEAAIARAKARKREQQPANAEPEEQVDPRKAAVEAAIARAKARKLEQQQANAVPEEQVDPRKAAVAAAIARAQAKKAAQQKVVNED
UniProt P36929, sequence (P36929 whole entry): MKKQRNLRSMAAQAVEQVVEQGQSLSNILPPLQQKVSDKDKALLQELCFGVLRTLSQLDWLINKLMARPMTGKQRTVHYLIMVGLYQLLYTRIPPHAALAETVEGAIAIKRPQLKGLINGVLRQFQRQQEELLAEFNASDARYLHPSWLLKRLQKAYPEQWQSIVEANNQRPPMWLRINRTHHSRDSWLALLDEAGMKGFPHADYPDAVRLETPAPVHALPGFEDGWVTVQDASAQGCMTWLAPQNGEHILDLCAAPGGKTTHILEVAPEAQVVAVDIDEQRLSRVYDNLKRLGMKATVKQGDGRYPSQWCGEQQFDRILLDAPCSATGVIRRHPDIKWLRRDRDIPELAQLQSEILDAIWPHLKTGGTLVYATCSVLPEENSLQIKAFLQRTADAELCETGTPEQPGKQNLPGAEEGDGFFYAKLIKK
UniProt P00805, sequence (P00805 whole entry): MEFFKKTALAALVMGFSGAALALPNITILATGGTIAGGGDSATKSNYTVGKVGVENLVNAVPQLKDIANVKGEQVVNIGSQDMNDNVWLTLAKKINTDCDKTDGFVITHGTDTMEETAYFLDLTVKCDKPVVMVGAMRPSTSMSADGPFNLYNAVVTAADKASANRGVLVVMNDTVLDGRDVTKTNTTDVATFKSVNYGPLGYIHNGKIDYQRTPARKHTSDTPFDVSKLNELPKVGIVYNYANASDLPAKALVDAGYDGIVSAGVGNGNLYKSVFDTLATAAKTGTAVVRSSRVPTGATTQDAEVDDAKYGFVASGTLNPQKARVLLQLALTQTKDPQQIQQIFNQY
UniProt P37751, sequence (P37751 whole entry): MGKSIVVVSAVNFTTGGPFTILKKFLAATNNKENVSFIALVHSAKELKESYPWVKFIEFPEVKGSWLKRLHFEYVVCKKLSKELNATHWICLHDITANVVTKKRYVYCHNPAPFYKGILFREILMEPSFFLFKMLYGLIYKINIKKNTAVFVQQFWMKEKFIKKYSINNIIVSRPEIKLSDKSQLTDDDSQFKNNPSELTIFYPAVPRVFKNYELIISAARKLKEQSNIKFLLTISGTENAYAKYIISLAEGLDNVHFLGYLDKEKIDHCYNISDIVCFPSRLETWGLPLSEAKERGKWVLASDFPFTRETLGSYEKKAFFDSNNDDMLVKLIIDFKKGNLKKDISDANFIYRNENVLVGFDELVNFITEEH
UniProt P43340, sequence (P43340 whole entry): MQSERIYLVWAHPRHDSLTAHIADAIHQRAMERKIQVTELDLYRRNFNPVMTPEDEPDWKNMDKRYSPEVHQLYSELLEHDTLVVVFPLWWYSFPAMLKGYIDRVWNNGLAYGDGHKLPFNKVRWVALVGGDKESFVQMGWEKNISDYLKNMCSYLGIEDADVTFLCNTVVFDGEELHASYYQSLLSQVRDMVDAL
UniProt P31548, sequence (P31548 whole entry): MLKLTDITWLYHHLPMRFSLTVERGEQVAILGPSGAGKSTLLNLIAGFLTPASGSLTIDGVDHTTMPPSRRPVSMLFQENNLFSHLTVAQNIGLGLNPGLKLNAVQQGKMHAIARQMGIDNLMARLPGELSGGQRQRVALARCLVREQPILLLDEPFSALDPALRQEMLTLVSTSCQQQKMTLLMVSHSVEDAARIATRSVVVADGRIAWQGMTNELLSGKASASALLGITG
UniProt P64554, sequence (P64554 whole entry): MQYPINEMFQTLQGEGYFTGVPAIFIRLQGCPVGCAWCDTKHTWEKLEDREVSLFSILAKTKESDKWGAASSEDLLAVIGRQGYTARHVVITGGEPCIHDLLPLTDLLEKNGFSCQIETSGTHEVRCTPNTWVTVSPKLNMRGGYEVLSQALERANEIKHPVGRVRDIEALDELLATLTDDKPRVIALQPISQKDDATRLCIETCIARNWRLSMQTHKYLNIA
UniProt Q46868, sequence (Q46868 whole entry): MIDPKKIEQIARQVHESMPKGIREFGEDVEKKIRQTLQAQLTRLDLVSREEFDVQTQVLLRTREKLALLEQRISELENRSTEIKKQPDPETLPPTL
UniProt P32131, sequence (P32131 whole entry): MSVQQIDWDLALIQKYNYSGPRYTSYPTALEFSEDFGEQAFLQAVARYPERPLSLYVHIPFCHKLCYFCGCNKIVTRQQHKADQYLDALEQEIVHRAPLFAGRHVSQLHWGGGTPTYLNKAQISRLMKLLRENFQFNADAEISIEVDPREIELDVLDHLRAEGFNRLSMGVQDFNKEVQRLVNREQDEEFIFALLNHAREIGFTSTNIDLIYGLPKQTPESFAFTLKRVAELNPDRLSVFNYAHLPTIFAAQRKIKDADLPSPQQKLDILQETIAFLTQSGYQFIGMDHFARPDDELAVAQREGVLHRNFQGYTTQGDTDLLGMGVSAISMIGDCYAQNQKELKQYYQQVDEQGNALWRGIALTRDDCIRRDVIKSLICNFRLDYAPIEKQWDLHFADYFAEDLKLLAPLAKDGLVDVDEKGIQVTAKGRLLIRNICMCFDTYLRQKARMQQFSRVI
UniProt P0AEE1, sequence (P0AEE1 whole entry): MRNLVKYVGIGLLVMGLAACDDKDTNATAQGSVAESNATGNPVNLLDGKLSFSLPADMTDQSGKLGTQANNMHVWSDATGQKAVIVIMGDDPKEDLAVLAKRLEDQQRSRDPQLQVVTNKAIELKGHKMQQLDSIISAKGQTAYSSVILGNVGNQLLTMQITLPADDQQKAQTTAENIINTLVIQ
UniProt P45579, sequence (P45579 whole entry): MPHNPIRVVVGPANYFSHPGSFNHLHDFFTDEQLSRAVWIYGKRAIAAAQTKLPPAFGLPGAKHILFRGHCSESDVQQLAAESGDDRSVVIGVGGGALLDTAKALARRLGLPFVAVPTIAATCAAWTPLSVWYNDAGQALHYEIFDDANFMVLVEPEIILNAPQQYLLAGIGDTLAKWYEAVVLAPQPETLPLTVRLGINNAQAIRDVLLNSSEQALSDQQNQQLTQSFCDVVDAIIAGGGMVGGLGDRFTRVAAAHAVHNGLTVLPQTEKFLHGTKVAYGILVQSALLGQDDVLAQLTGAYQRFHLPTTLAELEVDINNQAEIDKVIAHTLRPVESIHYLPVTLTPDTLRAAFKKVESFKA
UniProt P0ADZ7, sequence (P0ADZ7 whole entry): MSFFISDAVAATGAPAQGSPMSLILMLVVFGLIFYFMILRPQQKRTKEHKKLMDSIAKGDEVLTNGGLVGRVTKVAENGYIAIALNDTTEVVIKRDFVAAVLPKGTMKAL
UniProt P0AFI5, sequence (P0AFI5 whole entry): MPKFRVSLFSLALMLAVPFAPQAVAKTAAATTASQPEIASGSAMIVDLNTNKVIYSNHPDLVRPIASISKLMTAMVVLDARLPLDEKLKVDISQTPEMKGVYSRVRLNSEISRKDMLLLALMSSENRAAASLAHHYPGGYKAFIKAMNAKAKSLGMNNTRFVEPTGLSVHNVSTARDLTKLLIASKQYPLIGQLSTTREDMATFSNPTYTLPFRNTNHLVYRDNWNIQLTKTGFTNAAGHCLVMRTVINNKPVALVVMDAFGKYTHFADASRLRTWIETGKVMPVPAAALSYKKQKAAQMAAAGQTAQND
UniProt P46859, sequence (P46859 whole entry): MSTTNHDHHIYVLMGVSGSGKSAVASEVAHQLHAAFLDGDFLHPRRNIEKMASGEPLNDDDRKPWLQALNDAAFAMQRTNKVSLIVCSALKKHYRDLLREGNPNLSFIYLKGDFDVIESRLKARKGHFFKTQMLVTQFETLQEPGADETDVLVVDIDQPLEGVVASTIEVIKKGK

Compound in this test: Nc1ncnc2c1ncn2[C@@H]1O[C@H](COP(=O)(O)OP(=O)(O)OP(=O)(O)O)[C@@H](O)[C@H]1O [adenosine 5'-triphosphate]
Description: log2 fold change of tryptic peptide abundance, ligand vs vehicle (limited proteolysis) (log2 ratio); higher = more trypsin-susceptible (destabilized). Particulars: ligand concentration: 5 mM; sample: E. coli desalted lysate; replicate design: treated before aliquoting. Here is the method: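 HT-PELSA: desalted E. coli K-12 BW25113 lysate (with 12 mM MgCl2) incubated with 5 mM ATP (pH 7) or water for 30 min at 25 C, then a 4 min trypsin pulse at 22 C. Peptides were quantified by DIA-MS (4 replicates). Value is the peptide log2 fold change (treated/control); negative = stabilized. Scale: negative = ligand-stabilized region.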
With “UniProt P00805 (peptide sequence: SVFDTLATAAK, peptide start residue: 274)”, the log2 fold change came to 0.366.

Turning to “UniProt P0AEE1 (peptide sequence: AIELKGHK, peptide start residue: 121)”, the log2 fold change was 0.899.

Consider “UniProt P36995 (peptide sequence: VTFSIESGAK, peptide start residue: 51)”, for which the log2 fold change is -0.289.

As for “UniProt P37759 (peptide sequence: EQITYVADRPGHDRR, peptide start residue: 289)”, the log2 fold change was -0.709.

As to “UniProt P16676 (peptide sequence: LYNGDER, peptide start residue: 345)”, the log2 fold change is 0.414.

On to “UniProt P15038 (peptide sequence: LHTEDITAR, peptide start residue: 265)”, for which the log2 fold change was -2.37.

For the target “UniProt P07014 (peptide sequence: IVIRPLPGLPVIR, peptide start residue: 89)”, the log2 fold change was determined as 0.248.

In the case of “UniProt P37617 (peptide sequence: DEQAAEEPQASR, peptide start residue: 113)”, the log2 fold change stood at 2.93.

Regarding “UniProt P0AFI5 (peptide sequence: YTHFADASR, peptide start residue: 264)”, the log2 fold change is -0.35.

For “UniProt P32144 (peptide sequence: NILLVADHTK, peptide start residue: 206)”, the log2 fold change was -0.398.

Consider “UniProt P37747 (peptide sequence: DKDSLASK, peptide start residue: 216)”, for which the log2 fold change is -0.827.

In the case of “UniProt P77611 (peptide sequence: LFSAFRK, peptide start residue: 4)”, the log2 fold change turned out to be 0.344.

For “UniProt P13857 (peptide sequence: TVQGNVMLHQR, peptide start residue: 54)”, the log2 fold change was -0.406.

Take “UniProt P64602 (peptide sequence: GITCIDLSR, peptide start residue: 38)”: the log2 fold change amounted to 0.802.

Take “UniProt P64554 (peptide sequence: NGFSCQIETSGTHEVR, peptide start residue: 111)”: the log2 fold change is -0.431.

On to “UniProt P37313 (peptide sequence: GTKDQIFNNPR, peptide start residue: 244)”, for which the log2 fold change worked out at 1.01.

As for “UniProt P31680 (peptide sequence: LMSEHHPDKLVAK, peptide start residue: 228)”, the log2 fold change is -0.381.

For “UniProt P36929 (peptide sequence: VYDNLKR, peptide start residue: 286)”, the log2 fold change was -1.2.

With “UniProt P33030 (peptide sequence: TTPESEQALQR, peptide start residue: 157)”, the log2 fold change was -0.316.

“UniProt P37177 (peptide sequence: VANIYDSLHPAMLR, peptide start residue: 636)”: the log2 fold change was found to be 0.572.

“UniProt P39285 (peptide sequence: IYAAEMGHR, peptide start residue: 1044)”: the log2 fold change amounted to 0.638.

For the target “UniProt P32131 (peptide sequence: QQHKADQYLDALEQEIVHR, peptide start residue: 78)”, the log2 fold change was determined as 1.02.

“UniProt P0ACL0 (peptide sequence: IILAGGELR, peptide start residue: 137)”: the log2 fold change is -0.596.

Take “UniProt P11557 (peptide sequence: AVSTLPADVQAK, peptide start residue: 402)”: the log2 fold change was found to be 0.435.

Consider “UniProt P43340 (peptide sequence: KIQVTELDLYRR, peptide start residue: 34)”, for which the log2 fold change amounted to 1.23.

“UniProt P45579 (peptide sequence: VAAAHAVHNGLTVLPQTEK, peptide start residue: 253)”: the log2 fold change is 0.992.

On to “UniProt P23331 (peptide sequence: TVVYTAEIDDR, peptide start residue: 33)”, for which the log2 fold change was -1.64.

With “UniProt Q46868 (peptide sequence: QVHESMPK, peptide start residue: 13)”, the log2 fold change is -0.305.

“UniProt P0ADZ7 (peptide sequence: DFVAAVLPK, peptide start residue: 96)”: the log2 fold change was -0.282.

Regarding “UniProt P0AB12 (peptide sequence: VVSVETAQAAR, peptide start residue: 129)”, the log2 fold change was 0.652.

With “UniProt P21420 (peptide sequence: HYFSSNDADDGDTTYAR, peptide start residue: 44)”, the log2 fold change was -0.336.

With “UniProt P76193 (peptide sequence: TGTPVKVINEPVKYSVEPNGMR, peptide start residue: 226)”, the log2 fold change is -0.912.

As to “UniProt P17846 (peptide sequence: IHKGDFR, peptide start residue: 385)”, the log2 fold change is 1.23.

Consider “UniProt P23847 (peptide sequence: MAEMIQADWAK, peptide start residue: 392)”, for which the log2 fold change is -0.859.

Turning to “UniProt P09832 (peptide sequence: HVTCAYR, peptide start residue: 313)”, the log2 fold change was 0.367.

With “UniProt P46859 (peptide sequence: GDFDVIESR, peptide start residue: 112)”, the log2 fold change is -0.658.

As to “UniProt P77258 (peptide sequence: DENGQAIR, peptide start residue: 136)”, the log2 fold change was -0.737.

Take “UniProt P07821 (peptide sequence: TLLHPLSLTFPAGK, peptide start residue: 25)”: the log2 fold change was -1.16.

In the case of “UniProt P37751 (peptide sequence: SQLTDDDSQFK, peptide start residue: 183)”, the log2 fold change is -0.401.

In the case of “UniProt P31548 (peptide sequence: LPGELSGGQR, peptide start residue: 126)”, the log2 fold change is -0.702.
